Data from PubChem BioAssay AID1053205 (Broad Institute, 2014).
Entries with a potency or affinity are not part of this list. Records with an inconclusive call do not appear. The source made the active and inactive calls.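 The calls were made as follows: active = compounds lowering the FRET ratio whose fitted half-maximal concentration is at most twice their top tested dose; inconclusive = flat partial drop between 30 and 70 percent, or bad fit; inactive = the rest.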

The molecules below were run against Voltage-dependent L-type calcium channel subunit alpha-1D (Homo sapiens) (UniProt Q01668) (assay: inhibitors of CaV1.3 ICDI-IQ binding, dose response, cell-based, HEK293, YFP-IQ/CFP-ICDI FRET, cherry-picks (AID 1053205)). Conditions: HEK293 YFP-IQ/CFP-ICDI FRET ratio, 10 min; series mostly up to 35 µM.
Chain of Voltage-dependent L-type calcium channel subunit alpha-1D (Homo sapiens) (Q01668 whole entry, looked up): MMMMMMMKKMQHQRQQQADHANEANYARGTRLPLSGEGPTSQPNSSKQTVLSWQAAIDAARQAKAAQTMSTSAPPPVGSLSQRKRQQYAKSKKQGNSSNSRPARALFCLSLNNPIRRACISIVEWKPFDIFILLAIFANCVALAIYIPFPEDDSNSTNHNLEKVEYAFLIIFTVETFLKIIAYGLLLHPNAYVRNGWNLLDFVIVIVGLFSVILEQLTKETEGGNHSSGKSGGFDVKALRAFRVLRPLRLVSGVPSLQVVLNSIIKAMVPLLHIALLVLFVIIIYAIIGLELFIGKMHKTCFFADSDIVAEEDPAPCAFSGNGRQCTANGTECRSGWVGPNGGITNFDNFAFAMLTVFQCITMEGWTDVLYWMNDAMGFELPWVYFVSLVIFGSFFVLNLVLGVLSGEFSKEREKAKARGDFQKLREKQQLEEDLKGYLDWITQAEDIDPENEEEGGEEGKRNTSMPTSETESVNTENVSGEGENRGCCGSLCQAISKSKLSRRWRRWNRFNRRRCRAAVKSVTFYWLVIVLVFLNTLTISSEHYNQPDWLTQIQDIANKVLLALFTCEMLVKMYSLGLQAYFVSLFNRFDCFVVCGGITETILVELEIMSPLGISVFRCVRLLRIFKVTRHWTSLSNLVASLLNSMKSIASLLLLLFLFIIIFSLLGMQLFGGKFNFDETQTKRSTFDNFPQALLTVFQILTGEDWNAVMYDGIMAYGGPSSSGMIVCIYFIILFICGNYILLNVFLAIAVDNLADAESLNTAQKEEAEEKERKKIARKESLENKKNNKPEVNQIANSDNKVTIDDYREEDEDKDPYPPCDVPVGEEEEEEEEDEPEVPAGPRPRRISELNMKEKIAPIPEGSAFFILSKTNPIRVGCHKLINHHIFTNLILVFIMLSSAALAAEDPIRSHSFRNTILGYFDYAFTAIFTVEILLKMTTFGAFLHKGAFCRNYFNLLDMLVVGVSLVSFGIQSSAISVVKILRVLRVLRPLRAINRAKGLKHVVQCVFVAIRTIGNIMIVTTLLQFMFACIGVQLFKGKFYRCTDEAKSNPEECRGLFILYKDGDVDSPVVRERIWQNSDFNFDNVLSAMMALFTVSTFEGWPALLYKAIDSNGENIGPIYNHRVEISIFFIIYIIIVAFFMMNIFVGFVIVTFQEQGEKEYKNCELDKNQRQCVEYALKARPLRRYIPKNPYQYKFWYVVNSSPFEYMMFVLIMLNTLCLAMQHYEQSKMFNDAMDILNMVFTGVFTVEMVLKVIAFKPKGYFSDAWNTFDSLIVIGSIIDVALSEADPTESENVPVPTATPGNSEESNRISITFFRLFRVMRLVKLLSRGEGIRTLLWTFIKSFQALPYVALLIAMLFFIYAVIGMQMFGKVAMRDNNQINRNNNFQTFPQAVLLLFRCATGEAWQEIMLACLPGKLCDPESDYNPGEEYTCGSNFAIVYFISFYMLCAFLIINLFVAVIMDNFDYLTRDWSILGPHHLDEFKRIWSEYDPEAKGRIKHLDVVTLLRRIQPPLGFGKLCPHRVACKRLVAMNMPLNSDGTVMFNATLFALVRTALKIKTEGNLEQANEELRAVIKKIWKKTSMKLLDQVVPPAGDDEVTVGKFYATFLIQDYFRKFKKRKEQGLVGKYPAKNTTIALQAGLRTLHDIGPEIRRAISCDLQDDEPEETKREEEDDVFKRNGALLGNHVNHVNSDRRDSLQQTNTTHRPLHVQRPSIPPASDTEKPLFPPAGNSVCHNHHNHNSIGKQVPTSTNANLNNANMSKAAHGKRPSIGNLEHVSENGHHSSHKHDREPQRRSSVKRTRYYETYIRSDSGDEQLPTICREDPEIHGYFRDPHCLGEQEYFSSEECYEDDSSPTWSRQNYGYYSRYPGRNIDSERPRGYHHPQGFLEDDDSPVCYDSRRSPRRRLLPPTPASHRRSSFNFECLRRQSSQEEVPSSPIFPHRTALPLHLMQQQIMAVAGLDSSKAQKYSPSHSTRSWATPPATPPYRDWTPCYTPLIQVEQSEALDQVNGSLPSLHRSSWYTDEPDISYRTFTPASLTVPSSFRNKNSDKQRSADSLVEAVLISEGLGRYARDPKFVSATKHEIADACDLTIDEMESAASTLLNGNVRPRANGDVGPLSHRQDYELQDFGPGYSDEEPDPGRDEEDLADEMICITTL

outcome, inactive:
CCC(C)n1c(=N)c(C#N)cc2c(=O)n3cc(C)ccc3nc21 (configuration not stated), CN(C)C(=O)CSc1nc2ccc(C(=O)c3ccccc3)cc2[nH]1, CNC(=O)c1ccc(NC(=O)c2cccc(C(F)(F)F)c2)cc1, Nc1nc(-c2cc(O)ccc2[N+](=O)[O-])cc(-c2ccccc2)c1[N+](=O)[O-], COc1ccc(C2c3ccc(O)cc3Oc3ncn4nc(-c5ccccn5)nc4c32)cc1 (configuration not stated), CCOc1ccc(S(=O)(=O)Nc2ccc(C(=O)N(CC)CC(=O)NCc3cccs3)cc2)cc1, COc1ccc(CCN=C(N)NS(=O)(=O)c2ccc(F)cc2)cc1, O=[N+]([O-])c1cccc(-c2n[nH]c(=S)n2-c2ccc(Br)cc2)c1, O=C(Cn1ccc([N+](=O)[O-])n1)N1CCCCCC1, CC(=O)c1cc2c(ccc3ccccc32)oc1=O, Cc1ccc(C(=O)OCC(=O)Nc2c(C)nn(-c3ccccc3)c2C)c(O)c1, O=C(/C=C/c1ccccc1)C1=C(O)C(=O)N(CCO)C1c1ccc2c(c1)OCO2 (configuration not stated), CC1CCN(C(=O)COc2cccc3c2CCN(Cc2ccccc2)C3=O)CC1, O=C(c1ccccc1)N1CCN(c2ccc(NCc3ccc4c(c3)OCO4)cc2)CC1, COc1cc(C2C3=C(CC(C)(C)CC3=O)N(C)C3=C2C(=O)CC(C)(C)C3)cc(Br)c1O, CC(=O)c1cc2ccc(O)cc2oc1=O, Cc1cccn2c(=O)c3cc(C#N)c(=NC(=O)c4cccs4)n(CC(C)C)c3nc12
